Screens deposited in PubChem BioAssay by several laboratories.
MsrA inhibitor: inhibits bovine methionine sulfoxide reductase A; purified bovine MsrA, absorbance read-out; inhibition, % at 15.5 µM; 360,000 tested, 0.75% active; AID 651718; in the data active = inhibition above about 4.5%;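 also: 0% = vehicle wells with enzyme and 100% = reference inhibitor wells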
bovine MsrA act: activates bovine MsrA enzyme; purified bovine MsrA, absorbance read-out; activation, % at 10.6 µM; 360,000 tested, 0.3% active; AID 602163; in the data active = activation above about 7.5%;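 also: 0% = vehicle and 100% = reference activator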
NadD inh: NadD (S. aureus) enzyme inhibition; purified NadD enzyme, colorimetric absorbance read-out; inhibition, % at 20 µM; 360,000 tested, 0.78% active; AID 602399; in the data active = inhibition above about 26%
rCAG RNA binder: molecules binding r(CAG) RNA repeats. inhibition, % at 3 µM. r(CAG) RNA repeat, TO-PRO-1 dye displacement fluorescence. 370,000 tested, 1.3% active;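 active = inhibition above the plate cutoff, the mean of all test compounds on that plate plus 3 SD, cut at about 35% in these data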;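 also: 0% = DMSO alone and 100% = 100 µM mitoxantrone as full dye displacement; higher means more dye released from RNA so lower well fluorescence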
* = called active by the depositor; x = not tested or not shown. Rows were chosen to be rich in hits. Some 2.7% of all compounds tested hit in one or more screens of this group.

SMILES	MsrA inhibitor	bovine MsrA act	NadD inh	rCAG RNA binder
Cc1oc(C(C)(C)C)cc1C(=O)Nc1cccc(/C=C\C(=O)O)c1	0.9	-2.5	5.0	17.8
CNC(=S)N1N=C(c2ccc(C)cc2)CC1c1ccc(OC)cc1 (centres undefined)	4.4	-2.0	-0.5	-0.5
CC(=O)Nc1ccc(S(=O)(=O)Nc2nc3ccccc3nc2N2CCOCC2)cc1	3.5	-8.5	-0.1	2.7
COc1ccc(/C=N/Nc2nc(-c3ccc(Cl)cc3)cc(C(F)(F)F)n2)c(OC)c1	4.6*	-1.7	24.6	1.7
Cc1cc(/C=N/NC(=O)c2ccc(CN3CCOCC3)cc2)c(C)n1-c1ccccc1	1.2	-3.2	5.3	-1.8
COc1cc2c(cc1NC(=O)Nc1ccccc1)oc1ccccc12	2.6	-1.5	-5.5	35.1*
CC(C)NC(=O)NC(=O)CSc1nncs1	1.6	-1.5	-3.2	1.3
Cn1nccc1NC(=O)CSCC(=O)O	0.0	1.7	-2.2	1.0
COc1ccc(OC)c(NC(=O)C2(C)CCN2CCc2ccccc2)c1 (centres undefined)	0.4	-2.8	-7.5	-0.4
Nc1ccc(Nc2ccc([N+](=O)[O-])cc2[N+](=O)[O-])cc1	3.8	-1.7	2.1	2.3
CN(C)S(=O)(=O)c1cccc(NC(=S)N/N=C/c2ccc(O)c(O)c2O)c1	1.7	-4.8	10.7	58.6*
CCC(NC(=O)c1ccc2c(c1)c(C)c(C)n2Cc1ccc(-c2ccccc2C#N)cc1)c1ccccc1 (centres undefined)	x	x	x	16.7
CC(=O)c1ccc(N2CCN(C(=O)c3cc(-c4ccncc4)nc4ccc(Cl)cc34)CC2)cc1	-0.2	-9.1	4.3	4.3
O=C(Cc1ccc(F)cc1)N/N=C/c1ccc(-c2ccc(Cl)c(C(=O)O)c2)o1	3.3	-4.8	2.3	2.4
COc1cc2c(cc1NC(=O)CN(C)Cc1ccc(OC)c(OC)c1)oc1ccccc12	4.6*	-7.1	-2.9	6.5
COc1ccc(NC(=O)COC(=O)CCc2ccc(S(=O)(=O)N3CCOCC3)cc2)cc1Cl	0.3	-12.0	0.9	5.3
Cc1ccc(N=Cc2cc(Cc3ccccc3Cl)cc([N+](=O)[O-])c2O)c(O)c1	x	-9.7	42.3*	x
O=C1/C(=C\c2ccco2)SC(=S)N1c1ccccc1	-0.1	-5.7	4.2	26.8
COc1ccc(OC)c(C(=O)NC(CC(N)=O)c2ccc(N3CCN(c4ccc(F)cc4)CC3)c([N+](=O)[O-])c2)c1 (centres undefined)	-0.7	-11.5	-7.9	3.0
Cn1cc(CNCc2cn(C)nc2-c2ccc(C3CCCCC3)cc2)cn1	0.5	-11.9	-8.3	-7.3
CCn1c(COC(=O)CNC(=O)c2ccccc2)nc2cc(S(=O)(=O)N(C)C)ccc21	0.6	-0.3	-0.4	-0.2
C/C(=N/NC(=O)c1cc2ccccc2cc1O)C1C(=O)c2ccccc2C1=O	1.9	-5.6	27.2	100.1*
O=C(/C=C1\NC2(CCCC2)Cc2ccccc21)C(=O)N/N=C/c1ccc(O)c(O)c1	2.1	-10.5	37.8*	17.7
O=[N+]([O-])c1cccc(OCC(O)CN2CCN(S(=O)(=O)c3cc(Cl)ccc3Cl)CC2)c1 (centres undefined)	1.9	-2.2	1.2	-4.1
CCCCCCCCCCCC1=C(O)C(=O)C=C(O)C1=O	x	-3.0	36.9*	x
SMILES	MsrA inhibitor	bovine MsrA act	NadD inh	rCAG RNA binder
CCOc1ccc2nc(N3CCCCCC3)sc2c1	x	-7.2	-5.9	x
C/C(=N\NC(=O)c1cc2ccccc2cc1O)c1ccccn1	1.2	-8.4	8.1	47.5*
CN(C)c1ccc(/C=C/C(=O)c2ccccc2)cc1[N+](=O)[O-]	0.4	-4.1	1.4	-1.3
Cc1nc(-c2ccccc2)nc(-c2ccccc2)n1	0.2	-3.8	-7.0	0.3
CC1CCCC(C)N1/N=C/c1cc(Br)c(O)c(Br)c1 (centres undefined)	4.6*	x	x	-0.5
Cc1ccc(N=Nc2c(N)[nH]n3c(=O)cc(-c4ccccc4)nc23)cc1	0.9	-4.9	55.3*	11.4
CCn1c(C)cc(/C=C2/NC(=O)N(CC(=O)Nc3cccc(C)c3)C2=O)c1C	1.5	-6.4	33.4*	19.3
CC(C)(C)C(=O)/C(C#N)=C/c1cccs1	-0.5	-7.1	-5.8	1.2
Cc1nn(CCC#N)c(NC(=O)c2ccc(Cl)cc2Cl)c1P(=O)(Nc1ccc([N+](=O)[O-])cc1)N1CCOCC1 (centres undefined)	4.7*	-9.4	-3.9	21.2
CCC1CCCCN1S(=O)(=O)c1ccc(C(=O)Nc2nnc(-c3ccccc3Cl)o2)cc1 (centres undefined)	x	-4.0	42.5*	x
NC(=S)N/N=C/c1ccccc1OC(=O)c1cc2ccccc2oc1=O	4.6*	0.1	1.9	2.6
CC1CCN(c2cc(N3CCC(C)CC3)c([N+](=O)[O-])cc2/C=C(\C#N)c2nn(-c3ccccc3)c(N)c2C#N)CC1	0.2	-11.2	50.9*	6.4
Cc1ccc(S(=O)(=O)N2[C@@H](c3ccc(F)cc3)C(C(=O)O)=CC[C@H]2c2cccc(C)c2)cc1	0.9	-2.9	3.8	8.8
COc1ccc(OC)c(NC(=O)CN2C(=O)COc3ccc(C)cc32)c1	0.1	0.2	-1.7	-0.4
O=C(O)c1cccc(-n2sc3ccccc3c2=O)c1	1.6	17.4*	-5.4	-3.0
NS(=O)(=O)c1cnccc1Nc1cccc(F)c1	0.6	-0.6	0.9	0.7
COc1ccc(C(=O)c2ccc(N3CCOCC3)c([N+](=O)[O-])c2)cc1	4.6*	-3.7	-2.1	1.5
O=C(O)CN1C(=O)/C(=C\c2cc(Br)ccc2OCc2ccc(Cl)cc2Cl)SC1=S	x	-1.4	36.3*	x
O=c1[nH]sc2ccccc12	0.0	12.6*	-0.5	-1.9
Cc1[nH][nH]c(=O)c1C(c1ccc(-c2ccc(Cl)c(Cl)c2)o1)c1c(C)[nH][nH]c1=O	-0.5	-7.6	24.6	37.9*
COc1cc(/C=C(/C#N)c2nc3ccccc3[nH]2)ccc1OCc1ccc(C(=O)O)o1	2.5	-4.0	15.8	40.0*
CCC1(C(=O)c2ccc(Cl)cc2)C2c3ccccc3OC(=O)C21C(=O)Nc1ccccc1 (centres undefined)	-0.1	-8.3	5.5	40.2*
